Source: PubChem BioAssay (EPA / NIEHS)
Results filed as inconclusive are left out. Activity calls are given as the source filed them. How the source made its calls: active means hit-call score of the fitted dose curve at least 0.9, where 1 is the maximum; inconclusive means response in the unintended direction; inactive means score below 0.9.

These compounds were tested against Ratio of Nucleoli Translocation and Cytoplasm, AR (gene 367) (UniProt P10275) (assay: UPITT_HCI_U2OS_AR_TIF2_Nucleoli_Cytoplasm_Ratio_Antagonist: University of Pittsburgh U2OS Androgen Receptor-Transcriptional Intermediary Factor 2 (AR-TIF2) Antagonism High Content Imaging Assay for Ratio of Nucleoli Translocation and Cytoplasm (AID 2283999);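 further: antagonists lower the DHT-driven ratio of nucleolar to cytoplasmic red signal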).
Source text: UPITT_AR_TIF2_PPIB is a cell-based, high-content imaging assay that uses U2OS, a human osteosarcoma cell line, expressing a human androgen receptor fused to red fluorescent protein and the coactivator TIF2 fused to green fluorescent protein. UPITT_HCI_U2OS_AR_TIF2_Nucleoli_Cytoplasm_Ratio_Antagonist is one of four assay components measured from the UPITT_AR_TIF2_PPIB assay. It is designed to make measurements of the ratio of red fluorescence localized in the nucleolar region of the cell nucleus to red fluorescence localized in the cytoplasm as detected with high-content fluorescent imaging.Data from the assay component UPITT_HCI_U2OS_AR_TIF2_Nucleoli_Cytoplasm_Ratio_Antagonist was analyzed into 1 assay endpoint. This assay endpoint, UPITT_HCI_U2OS_AR_TIF2_Nucleoli_Cytoplasm_Ratio_Antagonist, was analyzed in the positive analysis fitting direction relative to DHT as the baseline of activity. Using a type of binding reporter, measures of receptor for loss-of-signal activity can be used to understand the binding at the pathway-level as it relates to the gene AR.
Daughter plates containing 2 uL of 10 mM compounds in DMSO were prepared and replicated from the 384-well Library of Pharmacologically Active Compounds (LOPAC) master plates using the Bravo outfitted with a 384-well transfer head. Aluminum adhesive plate seals were applied with an Abgene Seal-IT 100 (Rochester, NY) plate sealer, and the plates were stored at -20 C in a Matrical MatriMinistore (Spokane, WA) automated compound storage and retrieval system. For screening, LOPAC daughter plates were withdrawn from -20C storage, thawed to ambient temperature, centrifuged 1-2 min at 50 g, and the plate seals were removed before the transfer of 98 uL of serum-free tissue culture medium (SFM) into wells using the BioTek Microflo liquid handler (BioTek, Winooski, VT) to generate a 200 uM intermediate stock concentration of library compounds (2.0% DMSO). The diluted compounds were mixed by repeated aspiration and dispensation using a 384-well P30 dispensing head on the Evolution P3 (EP3) liquid handling platform (PerkinElmer, Waltham, MA) and then 5 uL of diluted compounds was transferred to the wells of assay plates. In the LOPAC screen, compounds were individually tested at a final concentration of 20 uM (0.2% DMSO). After the diluted compounds had been transferred from the daughter plates to the primary HCS assay plates, aluminum adhesive plate seals were applied and the diluted daughter plates were stored frozen at -20C. To confirm active compounds identified in the primary screen, we withdrew the LOPAC daughter plates containing the 200 uM intermediate concentration of library compounds (2.0% DMSO) from -20C storage, thawed them to ambient temperature, centrifuged them for 1-2 min at 50 g, and removed the plate seals. A work list was generated to direct the Multiprobe Janus liquid handling platform (PerkinElmer) to cherry pick 75 uL from the wells of the diluted daughter plates that were flagged active in the primary screen and to reformat these into a 384-well plate hit confirmation daughter plate. Five microliters of primary HCS active compounds was then transferred into triplicate wells of assay plates using a 384-well P30 dispensing head on the Evolution P3 (EP3) liquid handling platform (PerkinElmer). […] Daughter plates containing 2 uL of the serially diluted compounds in DMSO were prepared and replicated from the 384-well serial dilution master plates using the Bravo outfitted with a 384-well transfer head. Aluminum adhesive plate seals were applied and plates were stored at -20C. For testing in the bioassays, daughter plates were withdrawn from -20C storage, thawed to ambient temperature, centrifuged for 1-2 min at 50 g, and the plate seals were removed before the transfer of 38 uL of SFM into wells using the BioTek Microflo liquid handler (BioTek) to generate an intermediate stock concentration of library compounds ranging from 1.95 to 500 uM (5.0% DMSO). […]

Chain of Ratio of Nucleoli Translocation and Cytoplasm, AR (gene 367) (P10275 whole entry, looked up, the tested form may be a part): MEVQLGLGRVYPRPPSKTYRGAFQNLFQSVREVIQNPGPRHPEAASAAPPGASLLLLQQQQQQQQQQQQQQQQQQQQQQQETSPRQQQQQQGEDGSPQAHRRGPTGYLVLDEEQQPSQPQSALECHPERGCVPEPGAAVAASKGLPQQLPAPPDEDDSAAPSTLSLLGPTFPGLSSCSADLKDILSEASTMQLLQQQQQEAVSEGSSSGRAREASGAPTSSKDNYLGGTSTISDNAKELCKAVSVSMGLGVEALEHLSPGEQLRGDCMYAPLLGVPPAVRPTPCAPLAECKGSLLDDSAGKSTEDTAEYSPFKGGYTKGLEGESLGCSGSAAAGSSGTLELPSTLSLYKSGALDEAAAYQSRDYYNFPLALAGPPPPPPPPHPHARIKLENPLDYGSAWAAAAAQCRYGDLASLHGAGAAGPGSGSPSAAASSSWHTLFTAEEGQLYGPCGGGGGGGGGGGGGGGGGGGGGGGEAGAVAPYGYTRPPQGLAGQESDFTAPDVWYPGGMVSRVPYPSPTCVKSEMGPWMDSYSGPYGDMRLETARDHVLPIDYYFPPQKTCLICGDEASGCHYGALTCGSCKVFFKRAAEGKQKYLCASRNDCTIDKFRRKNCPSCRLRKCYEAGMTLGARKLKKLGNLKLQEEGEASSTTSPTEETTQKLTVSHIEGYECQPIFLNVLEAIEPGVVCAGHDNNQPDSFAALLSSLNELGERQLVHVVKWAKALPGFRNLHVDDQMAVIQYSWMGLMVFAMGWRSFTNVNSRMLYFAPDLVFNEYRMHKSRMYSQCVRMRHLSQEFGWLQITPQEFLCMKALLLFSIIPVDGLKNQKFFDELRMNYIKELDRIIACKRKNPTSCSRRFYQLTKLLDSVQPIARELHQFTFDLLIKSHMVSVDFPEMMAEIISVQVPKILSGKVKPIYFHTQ

Row | Compound | outcome | AC50
1 | CCSC(=O)N(CC(C)C)CC(C)C | inactive | –
2 | O=C(c1ccc(O)cc1O)c1ccc(O)cc1O | – | 2.35 µM (active)
3 | CCCCOCCOCCOCc1cc2c(cc1CCC)OCO2 | inactive | –
4 | CN(C)C(=O)Nc1ccc(Cl)c(Cl)c1 | inactive | –
5 | N#CSCSc1nc2ccccc2s1 | – | 32.4 µM (active)
6 | CSC(=O)c1cccc2nnsc12 | inactive | –
7 | COC(=O)CSc1cc(N=c2sc(=O)n3n2CCCC3)c(F)cc1Cl | inactive | –
8 | CC(C)(c1ccc(O)cc1)c1ccc(O)cc1 | inactive | –
9 | CCCOC(=O)c1ccc(C(=O)OCCC)nc1 | inactive | –
10 | CC1(C)C(C=C(Cl)Cl)C1C(=O)OCc1cccc(Oc2ccccc2)c1 (centres undefined) | inactive | –
11 | CC(=O)S[C@@H]1CC2=CC(=O)CC[C@]2(C)[C@H]2CC[C@@]3(C)[C@@H](CC[C@@]34CCC(=O)O4)[C@H]12 | inactive | –
12 | CCOC(=O)C(C)Oc1ccc(Oc2nc3ccc(Cl)cc3o2)cc1 (centres undefined) | inactive | –
13 | O=C(c1ccccc1)C1CCCCC1 | inactive | –
14 | Cc1nn(C)c(Oc2ccccc2)c1C=NOCc1ccc(C(=O)OC(C)(C)C)cc1 | inactive | –
